# Shown are actives, neighbours in structure and some others; about 2.4% of the full set was active somewhere.
# GLP-1R inv ag: GLP-1 receptor (human) inverse agonism; Potency, µM (highest dose often 38.3 µM), inactives show top-dose activity change, negative = inhibition, hits mostly inhibitors; HEK293 GLP-1R CRE-luciferase, luminescence, 24 h; GLP-1R form is constitutively active; 1.6% of 410,000 active; AID 624417; further: potency means the concentration at half of the fitted maximal effect; on the % scale 0 is the no-effect control and ±100 the full control effect; nearly all actives have a fitted effect of over 55% in size
# Target sequence (P43220 whole entry, looked up): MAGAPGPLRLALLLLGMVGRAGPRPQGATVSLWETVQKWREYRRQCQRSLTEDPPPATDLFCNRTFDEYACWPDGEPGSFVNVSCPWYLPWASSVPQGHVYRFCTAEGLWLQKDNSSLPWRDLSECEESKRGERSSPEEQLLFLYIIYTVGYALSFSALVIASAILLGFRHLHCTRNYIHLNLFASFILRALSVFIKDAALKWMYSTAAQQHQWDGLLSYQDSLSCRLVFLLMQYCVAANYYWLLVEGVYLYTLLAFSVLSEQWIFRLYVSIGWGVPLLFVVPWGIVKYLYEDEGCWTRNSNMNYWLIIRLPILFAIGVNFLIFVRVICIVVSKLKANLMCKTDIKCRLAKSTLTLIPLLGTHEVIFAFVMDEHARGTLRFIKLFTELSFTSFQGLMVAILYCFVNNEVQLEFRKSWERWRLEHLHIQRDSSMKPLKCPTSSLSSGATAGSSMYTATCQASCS
#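 Luminescence readout: a drop in cAMP-driven luciferase signal flags inverse agonism at a constitutively active GLP-1R stably expressed in HEK293. Compound exposure lasted 24 hr at 37 deg C, 5% CO2.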
# PTHR1 agonist: agonists of human PTHR1 parathyroid hormone receptor | 0.075% of 410,000 active | Q03431 | HEK293 GP2 PTHR1 cells, GloSensor cAMP luminescence, 1 h | Potency, µM (doses to about 115 µM), for the others: at the top dose activation, usual class: activators; further: potency means the concentration at half of the fitted maximal effect; nearly all actives have a fitted effect of over 55% in size
#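 HEK-293-derived GP2 cells expressing PTHR1 and a GloSensor cAMP reporter, 3,000/well, plated overnight, given luciferin plus IBMX (each 0.5 mM as added) for 1 h at 37 °C, then compound for 1 h at 37 °C. Luminescence was read after 15 min at room temperature.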
# GLP1R ag: GLP-1 receptor (human) agonism; AID 624172; P43220; Potency, µM (doses to about 45.6 µM), inactives show top-dose activation, most hits filed as activators; 0.007% of 380,000 active; HEK293 GLP-1R CRE-luciferase, luminescence, 4-6 h; cells express a hypersensitive GLP-1R form; further: potency means the concentration at half of the fitted maximal effect; % of control where 0% means no effect
# GLP1R cytotox: cytotoxicity counter-screen for GLP-1 receptor inverse agonists | HEK293 cAMP-luciferase reporter cells, luminescence, 24 h | 0.13% of 410,000 active | Potency, µM (top dose mostly 38.3 µM), inactives show top-dose activity change, negative = inhibition, most hits filed as inhibitors;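 further: loss of luciferase light is scored as toxicity; potency means the concentration at half of the fitted maximal effect; on the % scale 0 is the no-effect control and ±100 the full control effect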
#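 Luminescence readout: signal drop marks cytotoxicity. Plated cells grew 12 h at 37 °C, 5% CO2, received 23 nL compound for 24 h, then got luciferase reagent, read after 12 min at RT.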
# TRHR agonist-1: agonists of human TRH receptor | P34981 | TRHR cells, calcium flux fluo-8, FDSS agonist mode | activation, % at 2 µM | 0.18% of 360,000 active | AID 493084; in the data active means activation above about 30%; further: 0% is about no effect
#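 In this calcium-flux screen, cells bearing human TRHR are dye-loaded with fluo-8, baselined for 10 cycles, then exposed to library compounds; positive kinetic calcium responses during the agonist phase mark hits, with TRH as control.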
# TRHR enhancer-1: TRH receptor (human) allosteric enhancement; enhancement, % at 2 µM; P34981; TRHR cells, fluo-8 calcium fluorescence, EC20 TRH enhancement; 0.66% of 360,000 active; in the data active means enhancement above about 30%; further: 0% is about no effect
#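 TRHR-expressing cells loaded with fluo-8 calcium dye were read kinetically (ex 480/em 530) during compound addition, then stimulated with an EC20 of TRH (10 nM final). Enhancement of the Gq-mediated intracellular calcium response was scored.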
# TRHR enhancer-2: confirmation of human TRH receptor allosteric enhancers; shares compounds with TRHR enhancer-1; TRH receptor cell assay, enhancer confirmation qHTS; activity change, negative = inhibition, % at 46.1 µM; 970 tested, under 10 active; AID 493076;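 further: compound effect scored on response to added TRH at EC20 of 10 nM; 0% is about no effect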
# TRHR agonist-2: human TRH receptor agonism confirmation | 8% of 970 active | shares compounds with TRHR enhancer-1 | TRHR-expressing cells, agonist activation read-out | AID 493078 | Potency, µM (titrated, usually from 46.1 µM), without a hit: at the top dose activation, usual class: activators; further: potency means the concentration at half of the fitted maximal effect; 0% is about no effect; nearly all actives have a fitted effect of over 75% in size
# * = called active by the depositor; i = inactive; ? = inconclusive; · = not tested or not shown; [ ] = remark or other dose. Unless noted, the call rests on the fitted dose curve; in most records, active means well fitted curve in the direction sought with a large enough effect; inconclusive means small, poorly fitted or top-dose-only effect, or another doubt; inactive means no such curve, though single readings can be large; an effect the other way counts as inactive or inconclusive.
SMILES,GLP-1R inv ag,PTHR1 agonist,GLP1R ag,GLP1R cytotox,TRHR agonist-1,TRHR enhancer-1,TRHR enhancer-2,TRHR agonist-2
O=S(=O)(Nc1cnc2ccccc2c1)N1CCCCCC1,?,-19.5%,15.5%,-20.7%,1.3,47.9*,2.0,4.1%
CCN(CC)c1ccc2cc(NC(=O)CCC(=O)O)c(=O)oc2c1,1.0%,-4.5%,3.9%,i,26.3,5.1,9.5,20.6µM*
Cc1[nH]c2ccc(C(=O)OC(C)C(=O)NCc3ccccc3)cc2c1C (configuration not stated),?,-26.5%,8.7%,?,-0.3,-5.7,·,·
COc1ccc(N(CC(=O)NN=C2CCN(C)CC2)S(=O)(=O)c2ccccc2)c(OC)c1,11.4%,i,8.8%,-5.0%,-0.2,41.4*,1.4,-0.2%
CCCn1c(N)c(C(=O)CSc2nncs2)c(=O)[nH]c1=O,6.0%,i,-7.4%,-33.8%,0.0,41.0*,-0.2,-0.6%
COc1ccc([C@@H]2CC=C(C(=O)O)[C@H](c3ccc(Cl)cc3)N2S(=O)(=O)c2ccccc2C)cc1,?,-0.7%,-3.5%,-23.9%,-0.6,-1.8,·,·
COC(=O)c1cc2sccc2n1CC(=O)Nc1cccc(SC)c1,0.0%,-5.3%[57.5 µM],2.8%,11.7%,-0.1,44.9*,0.7,3.9%
CNC(=O)N(O)C1N(NC(=O)Nc2ccccc2)C(=S)SC1(C)C (configuration not stated),-15.1%,-8.2%,11.9%,-4.4%,·,·,·,·
CC(C)(C)c1ccc(OCCC(=O)Nc2cccc(S(=O)(=O)N3CCOCC3)c2)cc1,?,i,12.1%,13.6%,0.5,43.6*,4.9,0.2%
CC(O)c1cccc(NC(=O)CC(c2ccccc2)c2ccccc2)c1 (configuration not stated),?,-21.1%,-0.1%,-1.5%,0.2,0.1,·,·
CC1=CC(C)(C)Nc2ccc(C)cc21,0.0%,-6.3%[57.5 µM],-11.7%,-17.8%,0.0,-4.0,·,·
CCN(CC)S(=O)(=O)N1CCC(C(=O)NCc2ccc(C)cc2)CC1,0.0%,i,6.1%,-10.3%,0.3,13.0,·,·
COc1ccc(OC)c(/C=C/c2nc3ccccc3[nH]c2=O)c1,21.3%,-26.8%,17.5%,-2.4%,26.4,-3.8,4.9,18.4µM*
COc1ccccc1/C=C1\C(=O)Nc2ccccc21,?,-22.1%,-2.7%,-9.2%,0.5,41.4*,-8.8,-0.6%
CCN1CCN(CC(=O)Nc2cccc(C)c2)C(=O)C1=O,-1.3%,i,-4.6%,-0.4%,·,·,·,·
CC(=O)Oc1cccc(N2C(=O)C3C4C=CC(C4=C(C)C)C3C2=O)c1 (configuration not stated),-31.6%,i,1.2%,-0.3%,0.5,1.6,·,·
O=C(O)c1ccc(N/N=C/c2ccc(F)c(F)c2)cc1,?,-46.1%,-21.6%,-5.9%,-0.1,47.3*,-9.4,-0.7%
O=C(Nc1nnc(SCc2ccccc2F)s1)C1=COCCO1,2.6%,-17.3%,-0.2%,3.7%,0.4,4.6,·,·
O=C(c1cc2cc(Cl)ccc2oc1=O)N1CCCCCCC1,-3.3%,-3.3%,-2.3%,3.0%,-1.0,0.2,·,·
Cc1ccc(OCC(=O)c2cc(C)n(C)c2C)c([N+](=O)[O-])n1,0.5%,i,4.3%,-9.7%,0.1,44.3*,-5.0,-0.2%
Cc1nn(Cc2c(F)c(F)c(F)c(F)c2F)c(C)c1NC(=O)c1ccc(COc2ccccc2Cl)cc1,-7.8%,-13.7%,0.8%,-15.3%,-0.1,-1.8,·,·
NCCSc1c(-c2ccc(F)cc2)[nH]c2ccccc12,10µM*,-17.5%,-6.1%,-21.3%,3.6,44.7*,1.7,?
COc1cc(/C=C2/S/C(=N/S(=O)(=O)c3ccccc3)NC2=O)c([N+](=O)[O-])cc1OC,94.0%,-1.5%,-0.7%,5.5%,1.7,9.0,·,·
CCOC(=O)N1CCC(NC(=O)c2ccc3c(c2)N(Cc2ccccc2)CCS3)CC1,?,-21.3%,7.0%,-12.0%,-1.1,-15.6,·,·
Cc1nc2nc[nH]n2c(=O)c1CCOC(=O)c1ccccc1F,5.0%,i,-1.1%,-4.0%,0.3,-3.7,·,·
SMILES,GLP-1R inv ag,PTHR1 agonist,GLP1R ag,GLP1R cytotox,TRHR agonist-1,TRHR enhancer-1,TRHR enhancer-2,TRHR agonist-2
COc1cc(/C=C(\C#N)c2nc3ccccc3n2C)cc(OC)c1O,10.7%,-84.5%,8.5%,4.3%,118.7*,17.3,-1.0,18.4µM*
Cn1c(C2CCCN2C(=O)OC(C)(C)C)n[nH]c1=S (configuration not stated),2.2%,i,-5.5%,5.8%,0.0,4.4,·,·
Clc1ccc(OCCNCCc2ccccc2)cc1,?,-15.9%,2.4%,0.0%,0.7,43.0*,8.9,9.0%
COc1ccc(N2CCN(C(=O)Cn3c(=O)c4cccn4c4cccnc43)CC2)cc1,-4.0%,-34.5%,1.0%,-0.5%,-0.3,-9.3,·,·
Cc1ccc(C(=O)NNC(=O)c2ccc(NS(=O)(=O)c3cccs3)cc2)s1,2.2%,i,-11.2%,-5.9%,0.2,13.8,·,·
NC(=O)N=Nc1c(O)[nH]c2ccc([N+](=O)[O-])cc12,10.9%,i,2.5%,-17.1%,0.0,1.2,·,·
C[N+]1(CCCCCCC(=O)/C=N/O)CCCCCC1,5.3%,-21.5%[57.5 µM],-4.2%,4.3%,1.6,42.8*,-0.6,-0.8%
Cc1[nH]c2ccccc2c1/C=N/Nc1nc(Nc2ccccc2)nc(N2CCOCC2)n1,?,19.2%[57.5 µM],2.2%,-15.5%,-0.2,55.0*,-1.4,-0.7%
CCC(=O)C1=C(c2ccc(OC)c(OC)c2)N(C(=O)CC)n2c(CC)nnc2S1,7.1%,i,·,-5.1%,-0.4,-2.3,·,·
COc1ccccc1Nc1nc(-c2cccs2)cs1,0.0%,-10.6%[57.5 µM],1.5%,7.1%,1.4,44.3*,-4.9,4.8%
Cc1[nH]nc2c1C(c1c[nH]c3ccccc13)C(C#N)=C(N)O2 (configuration not stated),133.7%,-1.7%,23.2%,0.3%,0.0,51.4*,-0.2,0.8%
CC(C)(C)C(=O)CN1C(=O)NC(c2ccccc2)(c2ccccc2)C1=O,?,i,5.4%,0.7%,2.8,41.6*,-1.0,0.2%
NC(=O)c1ccc(Oc2ncc(C(F)(F)F)cc2Cl)cc1,-8.5%[7.66 µM],i,15.8%,-1.0%[7.66 µM],-0.4,20.4,·,·
CC(C)(C)NC(=O)C(c1ccnc2ccccc12)n1c(=O)c(-c2ccccc2)nc2ccccc21 (configuration not stated),?,-19.3%,·,-10.8%,·,·,·,·
CCOc1ccc(N=C2NC(=O)C(CC(=O)O)S2)cc1 (configuration not stated),9.6%,i,-1.9%,-1.1%,1.2,53.2*,-11.0,-0.9%
